The source of these data is PubChem BioAssay (NCI).

Experiment [1] is described as follows: NCI Yeast Anticancer Drug Screen. Data for the rad50 strain (AID 155).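 Further: 0% = growth of vehicle-only cultures of the same strain.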 Conditions: S. cerevisiae rad50 strain growth inhibition; at 50.0 µM; hits give high values. The gist of the method: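 A DNA repair-deficient yeast mutant serves as the test organism; compound-induced growth inhibition is calculated against vehicle-treated cells.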
Experiment [2] in a line: NCI Yeast Anticancer Drug Screen. Data for the mec2-1 strain (AID 157). Conditions: S. cerevisiae mec2-1 strain, at 50.0 µM, hits give high values. Put shortly: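 mec2-1 yeast strain, carrying an alteration in DNA damage repair or cell cycle control, was exposed to compounds; growth inhibition was measured relative to vehicle-treated controls.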
A short description of experiment [3]: NCI Yeast Anticancer Drug Screen. Data for the sgs1 mgt1 strain (AID 161).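 Further: 0% = growth of cultures given vehicle only.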 As to conditions: S. cerevisiae sgs1 mgt1 strain, at 50.0 µM, hits give high values. The gist of the method: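 Growth of a repair-deficient yeast mutant was monitored after compound treatment and expressed as inhibition relative to vehicle-treated cultures.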
The nature of experiment [4]: NCI Yeast Anticancer Drug Screen. Data for the cln2 rad14 strain (AID 165).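 Further: 0% = growth equal to vehicle treated cultures.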 As to conditions: S. cerevisiae cln2 rad14 strain, at 50.0 µM, hits give high values. The gist of the method:
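Yeast carrying cln2 and rad14 alterations (cell cycle control and DNA damage repair) were exposed to compounds. Growth inhibition was measured against vehicle-treated controls.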

Experiment [5] is described as follows: NCI Yeast Anticancer Drug Screen. Data for the bub3 strain (AID 167). Conditions: S. cerevisiae bub3 mutant strain, at 50.0 µM, hits give high values. Put shortly: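 Inhibition values come from growth of compound-treated mutant yeast normalised to vehicle-treated controls.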
Experiment [6] in a line: NCI Yeast Anticancer Drug Screen. Data for the mlh1 rad18 strain (AID 175). As to conditions: S. cerevisiae mlh1 rad18 strain growth inhibition; at 50.0 µM; hits give high values. Put shortly: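 Growth inhibition of the yeast strain was measured after compound exposure and expressed relative to vehicle-treated controls. The strain carries defined defects in DNA damage repair.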

Compounds without any hit were thinned out: in the full panel of roughly 79,000, 15% have a hit. A number with no mark means an inactive call. Activity calls are given as the source filed them. No stated cut-off is given here; in the data, active means growth inhibition above about 70%; inactive means the rest.

For `COC1=C(C#N)C(c2ccccc2)CC(N)=N1` (stereo unspecified), the growth inhibition was 1.55% in experiment [1]; -11.1% in experiment [2]; -10.1% in experiment [3]; 2.1% in experiment [4]; -1% in experiment [5]; 20.4% in experiment [6].
For `CCOC(=O)CC1(C)OCCO1`, the growth inhibition is 31.9% in experiment [1]; 11.4% in experiment [2]; 8.95% in experiment [3]; 21.8% in experiment [4]; 21.3% in experiment [5]; 28% in experiment [6].
On to `O=C(CC(=O)CC(O)(C(F)(F)F)C(F)(F)F)CC(O)(C(F)(F)F)C(F)(F)F`, for which the growth inhibition was 73.1% (active) in experiment [1]; 65.1% in experiment [2]; 79.8% (active) in experiment [3]; 59% in experiment [4]; 55.9% in experiment [5]; 78.2% (active) in experiment [6].
As for `CCCCCCCCCSCCS`, the growth inhibition in experiment [1] was -14.1%; in experiment [2] it was 7.4%; in experiment [3], 2%; in experiment [4], -16.2%; in experiment [5] it was -19.4%; in experiment [6], -22.2%.
As to `CC(C)CC([N+](C)(C)C)P(=O)([O-])O` (stereo unspecified), the growth inhibition is -4.4% in experiment [1]; 1.6% in experiment [2]; -4.7% in experiment [3]; -9.2% in experiment [4]; 20.9% in experiment [5]; -3.5% in experiment [6].
In the case of `CC(=O)C1=C(C)N2C(=NC3=C(CCc4ccccc43)C2c2ccc(F)cc2)S1` (stereo unspecified), the growth inhibition is -5.6% in experiment [1]; -23.9% in experiment [2]; -15.4% in experiment [3]; 11.3% in experiment [4]; -21.8% in experiment [5]; -9.8% in experiment [6].
With `O=C(Nc1ccc(Br)cc1)c1ccccc1`, the growth inhibition in experiment [1] was 14.4%; in experiment [2], 20.9%; in experiment [3], 0.35%; in experiment [4], -31.5%; in experiment [5], 0.8%; in experiment [6], 22.1%.
Regarding `CCCCCCC1=CC(=O)CC(=O)C1`, the growth inhibition in experiment [1] is 25.9%; in experiment [2], 7.1%; in experiment [3] it was 16.6%; in experiment [4] it was 13.6%; in experiment [5], 18%; in experiment [6], 4.25%.
Take `C(=C\c1ccccc1)/C=N/N=C/C=C/c1ccccc1`: the growth inhibition in experiment [1] was -5.5%; in experiment [2] it was -30.1%; in experiment [3] it was -10.9%; in experiment [4], -37%; in experiment [5], 4.45%; in experiment [6], -4%.
As to `CC(=O)NCS(=O)(=O)O`, the growth inhibition is -25.3% in experiment [1]; -13.4% in experiment [2]; -0.9% in experiment [3]; -34% in experiment [4]; -12.3% in experiment [5]; -9.55% in experiment [6].
With `O=C(O)C1CCCCC1C(=O)Nc1nc2ccccc2[nH]1` (stereo unspecified), the growth inhibition in experiment [1] is -18.6%; in experiment [2], -17.1%; in experiment [3], -12.7%; in experiment [4], -16.7%; in experiment [5], -57.9%; in experiment [6] it was -10.6%.
For `Cn1cc2c(=O)n(OS(=O)(=O)c3ccccc3)c(=O)[nH]c2n1`, the growth inhibition in experiment [1] is 12.8%; in experiment [2], -11.8%; in experiment [3], -4.55%; in experiment [4], -4.4%; in experiment [5] it was -5.2%; in experiment [6], 8.8%.
Take `CC(Br)CCc1ccccc1Br` (stereo unspecified): the growth inhibition in experiment [1] was 3.95%; in experiment [2], -8.9%; in experiment [3] it was -2.95%; in experiment [4], -39.5%; in experiment [5], 19.9%; in experiment [6], 10.7%.
As to `CCCCCCCCCCc1c2nc(c(CCCCCCCCCC)c3ccc([nH]3)c(CCCCCCCCCC)c3ccc([nH]3)c(CCCCCCCCCC)c3nc1C=C3)C=C2`, the growth inhibition in experiment [1] is -18.1%; in experiment [2], -11.9%; in experiment [3], -5.95%; in experiment [4], 23.4%; in experiment [5] it was 6%; in experiment [6] it was -63.7%.
As to `CC(=O)COc1ccccc1-c1ccccc1`, the growth inhibition in experiment [1] is 5.4%; in experiment [2] it was 8.55%; in experiment [3], 4.9%; in experiment [4], -34.8%; in experiment [5], 8.6%; in experiment [6], -14.7%.
As to `CC1=C(C(=O)NNC(=O)c2ccccc2)CC(C(=O)NNC(=O)c2ccccc2)=C(C)N1`, the growth inhibition in experiment [1] is -24.3%; in experiment [2] it was 14.5%; in experiment [3] it was 1.85%; in experiment [4], -34.6%; in experiment [5], -13.2%; in experiment [6] it was -28.6%.
As for `CC1(C)OC2(C)CCC1C1C2N1C(=O)Nc1cccc2ccccc12` (stereo unspecified), the growth inhibition in experiment [1] is -9%; in experiment [2] it was -9.5%; in experiment [3], -1.35%; in experiment [4] it was -6.5%; in experiment [5], -3.75%; in experiment [6], -22.8%.
For the compound `CC(C)(C)C(=O)OCn1cc2c(=O)[nH]cnc2n1`, the growth inhibition in experiment [1] was 11.9%; in experiment [2] it was 8.1%; in experiment [3] it was 28.6%; in experiment [4] it was -3.75%; in experiment [5], -8.7%; in experiment [6], 9.15%.
Regarding `CC([N+](=O)[O-])S(=O)(=O)c1ccccc1` (stereo unspecified), the growth inhibition was 3.55% in experiment [1]; -20.1% in experiment [2]; -10.4% in experiment [3]; -7.45% in experiment [4]; -2.95% in experiment [5]; 5.5% in experiment [6].
For the compound `CCCC(P(=O)(c1ccccc1)c1ccccc1)[P+](CC)(c1ccccc1)c1ccccc1` (stereo unspecified), the growth inhibition in experiment [1] is 84.6% (active); in experiment [2], 78.2% (active); in experiment [3] it was 85.9% (active); in experiment [4], 54.6%; in experiment [5] it was 81.7% (active); in experiment [6], 77.8% (active).
Take `C(=N\N1CCN(/N=C/c2c[nH]c3ccccc23)CC1)/c1c[nH]c2ccccc12`: the growth inhibition in experiment [1] was 10.3%; in experiment [2] it was -11.5%; in experiment [3] it was -12.8%; in experiment [4], -1.05%; in experiment [5] it was 0.7%; in experiment [6], -3.05%.
